Compounds without any hit were thinned out: in the full panel of roughly 83,000, 20% have a hit.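 Testing used 96-well plates and a 48-hour single-concentration exposure. Example: -40 means 40% of the starting cells died.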 Calls of active or inactive are those of the source. Rule for the calls: active = growth percent below 10; inactive = the rest.
How the values were obtained:
Assay in all cases: NCI-60 one-dose screen, 48 h (100 = growth as untreated, 0 = no growth, -100 = all killed)
Details in all cases: 10 µM unless noted
NCI-H23 lung = system: NCI-H23 lung
NCI-H226 lung = system: NCI-H226 lung
NCI-H322M lung = system: NCI-H322M lung
HOP-62 NSCLC = system: HOP-62 NSCLC
NCI-H460 lung = system: NCI-H460 lung
HOP-92 NSCLC = system: HOP-92 NSCLC
NCI-H522 lung = system: NCI-H522 lung
A549/ATCC NSCLC = system: A549/ATCC NSCLC
786-0 renal = system: 786-0 renal
COLO 205 colon = system: COLO 205 colon

Measured: growth

Cc1cccc(Cl)c1NC(=O)c1cnc(Nc2cc(N3CCOCC3)cc(N3CCOCC3)c2)s1
inactive: NCI-H23 lung 73.8% | NCI-H226 lung 68.6% | NCI-H460 lung 51.2% | A549/ATCC NSCLC 10.7% | 786-0 renal 17.1%
active: NCI-H322M lung -10.4% | HOP-62 NSCLC 4.81% | HOP-92 NSCLC -42.1% | NCI-H522 lung -9.13% | COLO 205 colon -4.18%

Cc1ccc(NC(=O)c2ccc(CN3CC[C@H](N(C)C)C3)c(C(F)(F)F)c2)cc1Nc1nccc(-c2cncnc2)n1
active: HOP-62 NSCLC -0.939% | NCI-H460 lung 4.17% | HOP-92 NSCLC -84.7% | NCI-H522 lung -29.7% | A549/ATCC NSCLC 1.73% | 786-0 renal -54.7% | COLO 205 colon -55.5%
inactive: NCI-H23 lung 13.2% | NCI-H226 lung 12.9% | NCI-H322M lung 26.2%

COC(=O)[C@]12CC[C@@H](C)[C@H](C)[C@@H]1C1=CC[C@@H]3[C@@]4(C)C(C=O)=C[C@@](C)(COS(C)(=O)=O)C4=CC[C@@]3(C)[C@]1(C)CC2
active: NCI-H23 lung -45.8% | NCI-H226 lung -57% | HOP-62 NSCLC -14.5% | NCI-H460 lung -73.6% | HOP-92 NSCLC -87.7% | NCI-H522 lung -75.2% | A549/ATCC NSCLC -14.6% | 786-0 renal -66% | COLO 205 colon -39.9%
inactive: NCI-H322M lung 12.2%

C[C@H](NC(=O)c1c(N)nn2cccnc12)c1cc2cccc(C#Cc3cnn(C)c3)c2c(=O)n1-c1ccccc1
inactive: NCI-H23 lung 40.9% | NCI-H226 lung 70.3% | NCI-H322M lung 53.6% | HOP-62 NSCLC 11.8% | NCI-H460 lung 30.4% | NCI-H522 lung 14.1% | A549/ATCC NSCLC 20.3% | 786-0 renal 19.1%
active: HOP-92 NSCLC 9.5% | COLO 205 colon -11.7%

NC(=O)N1N=C(c2ccc(Cl)cc2)CC1c1cn(-c2ccccc2)nc1-c1ccc(Cl)cc1 (stereo not given)
active: 786-0 renal -7.43%
inactive: NCI-H23 lung 56.5% | NCI-H226 lung 30.1% | NCI-H322M lung 63.1% | HOP-62 NSCLC 37.8% | NCI-H460 lung 41.9% | HOP-92 NSCLC 49.7% | NCI-H522 lung 56.9% | A549/ATCC NSCLC 41.3% | COLO 205 colon 81.9%

CC1(O)CCC(Nc2cc(-c3ccc(C(F)(F)F)cc3)c(C#N)c3nc4ccccc4n23)CC1 (stereo not given)
inactive: NCI-H23 lung 81.9% | NCI-H226 lung 71% | NCI-H322M lung 89.9% | HOP-62 NSCLC 64.7% | NCI-H460 lung 68.7% | HOP-92 NSCLC 52.5% | NCI-H522 lung 63.2% | A549/ATCC NSCLC 56% | 786-0 renal 70.7% | COLO 205 colon 61%

COc1cc(F)c(F)c(Nc2ccc(I)cc2F)c1NS(=O)(=O)C1(C[C@H](O)CO)CC1
active: HOP-92 NSCLC -19.1% | COLO 205 colon -0.628%
inactive: NCI-H23 lung 13% | NCI-H226 lung 41.3% | NCI-H322M lung 14.2% | HOP-62 NSCLC 25.1% | NCI-H460 lung 27.8% | NCI-H522 lung 31.4% | A549/ATCC NSCLC 26.3% | 786-0 renal 54.5%

C=C1C(=O)O[C@H]2[C@H]1CC/C(C=Nc1c(N)cc(C(F)(F)F)cc1C(F)(F)F)=C\CC[C@@]1(C)O[C@@H]21
active: NCI-H23 lung -29% | NCI-H226 lung -53.1% | NCI-H460 lung -17.9% | HOP-92 NSCLC -39.9% | NCI-H522 lung -55.4% | 786-0 renal -66.5% | COLO 205 colon -59.7%
inactive: NCI-H322M lung 49.3% | HOP-62 NSCLC 21.3% | A549/ATCC NSCLC 11.9%

N#Cc1cc2[nH]c3ccc(OC(F)(F)F)cc3c2oc1=O
inactive: NCI-H23 lung 83.7% | NCI-H226 lung 82.4% | NCI-H322M lung 93.5% | HOP-62 NSCLC 56.6% | NCI-H460 lung 87.6% | HOP-92 NSCLC 104% | NCI-H522 lung 42.4% | A549/ATCC NSCLC 91.3% | 786-0 renal 93.9% | COLO 205 colon 86.8%

CCCCCCCC(=O)SCC/C=C/[C@@H]1CC(=O)NCc2cc(ccn2)C2=N[C@@](C)(CS2)C(=O)N[C@@H](C(C)C)C(=O)O1
active: NCI-H23 lung 2.97% | NCI-H226 lung -8.32% | NCI-H322M lung -16.8% | HOP-62 NSCLC -19% | NCI-H460 lung 5.33% | HOP-92 NSCLC -6.63% | NCI-H522 lung -13% | A549/ATCC NSCLC -6.82% | COLO 205 colon -56%
inactive: 786-0 renal 12%

CO[C@H](C(=O)N[C@@H](CCCCNC(=O)OCc1ccccc1)C(=O)OC(C)(C)C)[C@@H]1Cc2cc3cc(OC4CC(OC5CC(O)C(O)C(C)O5)C(O)C(C)O4)c(C)c(O)c3c(O)c2C(=O)[C@H]1OC1CC(OC2CC(OC3CC(C)(O)C(O)C(C)O3)C(O)C(C)O2)C(O)C(C)O1 (stereo not given in full)
inactive: NCI-H322M lung 20.2%
active: NCI-H23 lung -42.6% | NCI-H226 lung -75.5% | HOP-62 NSCLC -15% | NCI-H460 lung -17.6% | HOP-92 NSCLC -82.6% | NCI-H522 lung -16% | A549/ATCC NSCLC -25.7% | 786-0 renal -89.8% | COLO 205 colon -20.7%

COc1ccc(/C(C)=C(\c2ccc(Cl)cc2)c2ccc(OCCN3CCCCCC3)cc2)cc1
inactive: NCI-H23 lung 51.3% | NCI-H226 lung 60.6% | NCI-H322M lung 79.5% | HOP-62 NSCLC 48.4% | NCI-H460 lung 32.3% | HOP-92 NSCLC 79.5% | NCI-H522 lung 51.5% | A549/ATCC NSCLC 39.4% | 786-0 renal 59.7% | COLO 205 colon 17.2%

COc1cc(OC)c(C(=O)/C=C/c2cc3c(cc2OCc2ccccc2)OC(C)(C)CC3)cc1CC=C(C)C
active: HOP-92 NSCLC -21.7%
inactive: NCI-H23 lung 48.2% | NCI-H226 lung 43.2% | NCI-H322M lung 79.6% | HOP-62 NSCLC 85.2% | NCI-H460 lung 78.6% | NCI-H522 lung 65.2% | A549/ATCC NSCLC 32.9% | 786-0 renal 79.9% | COLO 205 colon 84.7%

CN1CCN(c2ccc(C(=O)Nc3n[nH]c4ccc(Cc5cc(F)cc(F)c5)cc34)c(NC3CCOCC3)c2)CC1
active: NCI-H226 lung -5.76% | HOP-62 NSCLC -34.8% | NCI-H460 lung -80.3% | HOP-92 NSCLC -68.6% | NCI-H522 lung -70.6% | A549/ATCC NSCLC -51.7% | 786-0 renal -95.1% | COLO 205 colon -73.6%
inactive: NCI-H23 lung 11% | NCI-H322M lung 33.8%

CCN1CCN(Cc2ccc(Cc3ncc(F)c(-c4cc(F)c5nc(C)n(C(C)C)c5c4)n3)nc2)CC1
active: NCI-H460 lung -56.1%
inactive: NCI-H23 lung 44.3% | NCI-H226 lung 34.3% | NCI-H322M lung 29.3% | HOP-62 NSCLC 44.4% | HOP-92 NSCLC 50% | NCI-H522 lung 69% | A549/ATCC NSCLC 28.5% | 786-0 renal 46.4% | COLO 205 colon 16%

O=c1[nH]c([C@@H]2CCCN2)nc2c1oc1ccc(Cl)cc12
inactive: NCI-H23 lung 60.7% | NCI-H226 lung 51.8% | NCI-H322M lung 56% | HOP-62 NSCLC 47.2% | NCI-H460 lung 34.4% | HOP-92 NSCLC 39.8% | NCI-H522 lung 24.7% | A549/ATCC NSCLC 37.9% | 786-0 renal 84.4% | COLO 205 colon 12%

COc1ccc2c(CCC(c3ccccc3)c3ccccc3)c3[n+](cc2c1OC)CCc1cc2c(cc1-3)OCO2
inactive: NCI-H226 lung 24.7% | NCI-H322M lung 33.1% | A549/ATCC NSCLC 15.7% | 786-0 renal 14.8%
active: NCI-H23 lung 0.765% | HOP-62 NSCLC 9.37% | NCI-H460 lung -3.4% | HOP-92 NSCLC -9.89% | NCI-H522 lung -0.122% | COLO 205 colon -58.8%

CC1=CC2c3oc(-c4ccccc4)c(C(=O)c4ccccc4)c3CNC2C=C1 (stereo not given)
inactive: NCI-H23 lung 95% | NCI-H226 lung 83.8% | NCI-H322M lung 94.6% | HOP-62 NSCLC 74.5% | NCI-H460 lung 100% | HOP-92 NSCLC 97.5% | NCI-H522 lung 57.7% | A549/ATCC NSCLC 74.2% | 786-0 renal 111% | COLO 205 colon 109%

Nc1nc(Nc2ccccc2)c(C=Nc2ccccc2)c(=O)[nH]1
inactive: NCI-H23 lung 88.5% | NCI-H226 lung 86.5% | NCI-H322M lung 93.3% | HOP-62 NSCLC 73.7% | NCI-H460 lung 102% | HOP-92 NSCLC 66.8% | NCI-H522 lung 57.9% | A549/ATCC NSCLC 89.6% | 786-0 renal 93.5% | COLO 205 colon 107%

CCN1CCN(Cc2ccc(-c3cc4c(N[C@H](C)c5ccccc5)ncnc4[nH]3)cc2)CC1
inactive: NCI-H23 lung 42.3% | NCI-H226 lung 50.9% | HOP-62 NSCLC 28.5% | NCI-H460 lung 21.9% | HOP-92 NSCLC 21.4% | A549/ATCC NSCLC 17.5% | 786-0 renal 50.3%
active: NCI-H322M lung -2.25% | NCI-H522 lung 6.19% | COLO 205 colon -21.4%

ClCc1ccc(-c2ccc(Cn3cnc4nc(Cl)nc(Cl)c43)cc2)cc1
inactive: NCI-H23 lung 23.6% | NCI-H226 lung 29.1% | NCI-H322M lung 56.8% | NCI-H460 lung 14.3% | HOP-92 NSCLC 25.8%
active: HOP-62 NSCLC 8.06% | NCI-H522 lung -25.2% | A549/ATCC NSCLC -6.5% | 786-0 renal -14% | COLO 205 colon -14.1%

Clc1ccc(/C=C/c2cc(N3CCOCC3)c3cc(Cl)c(Cl)cc3n2)cc1
inactive: NCI-H23 lung 100% | NCI-H226 lung 85.5% | NCI-H322M lung 94.3% | HOP-62 NSCLC 122% | NCI-H460 lung 95% | HOP-92 NSCLC 96.6% | A549/ATCC NSCLC 79.9% | COLO 205 colon 98.1%
active: NCI-H522 lung -43.7% | 786-0 renal -11%

CNC(=O)c1cc(COc2nnc(Nc3ccc(Cl)cc3)c3ccoc23)ccn1
inactive: NCI-H23 lung 62.2% | NCI-H226 lung 21.3% | NCI-H322M lung 45.4% | NCI-H460 lung 31.2% | NCI-H522 lung 10.4% | A549/ATCC NSCLC 35.3% | COLO 205 colon 72.4%
active: HOP-62 NSCLC -75.2% | HOP-92 NSCLC -5.53% | 786-0 renal -27.1%
